Results: PubChem BioAssay (NCATS)
Records with an inconclusive call do not appear. Activity calls are given as the source filed them. Unless noted, calls follow the shape of the full dose curve.

Assays:
[1] = target: Estrogen receptor (Homo sapiens) (UniProt P03372); experiment: qHTS assay for small molecule agonists of estrogen receptor alpha signaling (AID 588514);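 also: 0% = vehicle only and 100% = reference agonist; nearly all actives have a fitted effect of over 70% in size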
Outline: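 EC50 and efficacy came from Hill fits of beta-lactamase reporter signal (CCF4 dye, 2 h at room temperature) scaled between DMSO and 20 nM 17-beta-estradiol. Agonist mode: HEK293 ER-alpha-UAS-bla cells in charcoal/dextran-stripped serum medium, 18 h compound exposure at 37 C.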

[2] = target: Peroxisome proliferator-activated receptor delta (Homo sapiens) (UniProt Q03181); experiment: qHTS assay for small molecule agonists of peroxisome proliferator-activated receptor delta signaling (AID 588534);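 also: 0% = DMSO basal wells and 100% = positive control agonist at 10 µM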
Outline: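 Agonist-mode beta-lactamase reporter readout (CCF4 dye, 2 h at RT) after 18 h at 37 °C exposure to a titration; Hill-equation fitting gave EC50 and maximal response.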

[3] = target: Peroxisome proliferator-activated receptor gamma (Homo sapiens) (UniProt P37231); experiment: qHTS assay for small molecule agonists of peroxisome proliferator-activated receptor gamma signaling (AID 588536; active = well fitted curve in the direction sought with a large enough effect in the signal ratio, with a control signal flat, not every such curve was filed as active; the % refers to the signal ratio;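 also: 0% = DMSO basal wells and 100% = rosiglitazone at 2 µM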)
Outline: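 Compound treatment: 16 h, 37 C, HEK293 GeneBLAzer cells. Detection: CCF4, 2 h RT. Values: Hill-fit EC50, efficacy as % of 2 uM rosiglitazone.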

[4] = target: Vitamin D3 receptor (Homo sapiens) (UniProt P11473); experiment: qHTS assay for small molecule antagonists of vitamin D receptor signaling (AID 588541);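 also: receptor activated by calcitriol during compound treatment; series mostly up to about 77 µM; % is scaled to controls: 0 for no effect and ±100 for the full control effect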
Outline: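 VDR-UAS-bla HEK293T cells (2000/well, 2% charcoal-stripped FBS) were treated with titrated compounds plus 1-alpha,25-dihydroxyvitamin D3 (50 nM or 3 nM final) for 16 h at 37 C. CCF4 beta-lactamase fluorescence was read; Hill fits gave IC50.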

[5] = target: Vitamin D3 receptor (Homo sapiens) (UniProt P11473); experiment: qHTS assay for small molecule agonists of vitamin D receptor signaling (AID 588543);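 also: 0% = DMSO basal and 100% = reference agonist control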
Outline: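 β-lactamase reporter, VDR-UAS-bla HEK293T, agonist mode. Cells plated 5 h at 37 °C, compound titration 16 h at 37 °C, CCF4 dye 2 h RT, ratio 460/530 nm. Hill fit → EC50, efficacy vs 50 nM 1α,25-(OH)2D3.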

[6] = qHTS assay for small molecule agonists of retinoid X receptor alpha signaling (AID 588544); details: HEK293T RXRa-UAS-bla, beta-lactamase reporter, 18 h; 530 nm emission;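 as to activation: 0% = DMSO basal wells and 100% = reference agonist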
[7] = target: Retinoic acid receptor RXR-alpha (Homo sapiens) (UniProt P19793); experiment: as above
[8] = target: Thyroid hormone receptor beta (Homo sapiens) (UniProt P10828); experiment: qHTS assay for small molecule agonists of thyroid hormone receptor beta signaling (AID 588545);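 also: 0% = DMSO only and 100% = 10 nM T3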
Outline: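 Efficacy and EC50 values derive from Hill fits of qHTS titration data, normalized to 10 nM T3 and DMSO-only wells. HEK 293 reporter cells were stimulated for 18 hrs at 37 C, with beta-lactamase activity measured by CCF4 fluorescence.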

[9] = qHTS assay for small molecule antagonists of retinoid X receptor alpha signaling (AID 588546; active = well fitted inhibition curve with a large enough effect in the signal ratio, with a control signal flat, not every such curve was filed as active; the % refers to the signal ratio;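 also: cells stimulated with 9-cis-retinoic acid as agonist; % is scaled to controls: 0 for no effect and ±100 for the full control effect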); details: HEK293T RXRa-UAS-bla, beta-lactamase ratio, antagonist mode; measured here: W530 green channel, cytotoxicity proxy
Outline: (§1)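 Beta-lactamase reporter inhibition, read as CCF4 fluorescence ratio (ex 405, em 460/530 nm) after 2 h at RT. HEK293T UAS-bla cells, 2500/well, were stimulated with 9-cis-RA at 500 or 100 nM final alongside test compound for 18 h at 37 C.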

[10] = target: Retinoic acid receptor RXR-alpha (Homo sapiens) (UniProt P19793); experiment: as above; details: HEK293T RXRa-UAS-bla, beta-lactamase ratio, antagonist mode
Outline: as §1

[11] = qHTS assay for small molecule activators of the p53 signaling pathway (AID 651743; active = well fitted activation curve with a large enough effect in the signal ratio, not every such curve was filed as active; the % refers to the signal ratio; also: potency is read from the fitted curve at half-maximal effect; as to activation: series mostly up to about 92 µM; % of control where 0% means no effect); details: HCT-116 p53RE-bla, beta-lactamase FRET ratio, 16 h; activation: stronger effect = higher value
Outline: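 Agonist-mode quantitative HTS in HCT-116 cells carrying a p53-response-element beta-lactamase reporter; 16 h compound treatment at 37 C, then FRET substrate loading for 2 h at room temperature and fluorescence read.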

[12] = qHTS assay for small molecule activators of the nuclear factor-kappa B (NF-kB) signaling pathway (AID 651749; active = well fitted activation curve with a large enough effect in the signal ratio; the % refers to the signal ratio; also: series mostly up to about 77 µM; % of control where 0% means no effect); details: NF-kB-bla ME-180 cells, beta-lactamase FRET ratio, 16 h; activation: stronger effect = higher value
Outline: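 Human ME-180 cervical cells with an NF-kB-bla construct; compounds added via 23 nL pin transfer, DMSO as vehicle; incubation 16 hr. Reporter activity measured by FRET disruption.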

[13] = qHTS assay for environmental chemicals that activate the Aryl hydrocarbon Receptor (AhR) signaling pathway (AID 651777; active = well fitted curve in the direction sought with a large enough effect; an effect the other way counts as inactive or inconclusive; also: % of control where 0% means no effect; nearly all actives have a fitted effect of over 15% in size); details: 1A2-DRE human hepatoma cells, luciferase, 24 h; activation: stronger effect = higher value
Outline: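 Luminescence read-out: One-Glo added for 30 min at RT after 24 hr compound treatment (37 C, 5% CO2) of human hepatoma cells expressing a DRE/CYP1A2 promoter–luciferase reporter; increased signal indicates AhR activation.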

[14] = target: Peroxisome proliferator-activated receptor alpha (Homo sapiens) (UniProt Q07869); experiment: qHTS assay for small molecule agonists of the peroxisome proliferator-activated receptor alpha (PPARalpha) signaling pathway (AID 651778; active = well fitted curve in the direction sought with a large enough effect; an effect the other way counts as inactive or inconclusive; also: potency is read from the fitted curve at half-maximal effect; as to max response: % of control where 0% means no effect); details: PathHunter PPARalpha complementation, chemiluminescence, 6 h; max response: stronger effect = higher value
Outline: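 Cells plated at 2,000/well and held overnight at 37 C, 5% CO2, then compound added by pin tool for 6 hr; after PathHunter detection reagent and 60 min at room temperature, chemiluminescence from enzyme complementation was read.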

[15] = qHTS assay for small molecule agonists of the antioxidant response element (ARE) signaling pathway measured by Nrf2-dependant transcriptional activity (AID 720636; active = well fitted curve in the direction sought with a large enough effect in the repeat runs; an effect the other way counts as inactive or inconclusive;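 also: HepG2 cells with an ARE-driven luciferase reporter; % of control where 0% means no effect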)
Outline: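 HepG2 ARE-luc reporter line, 1% dialyzed FBS; 6 hr attachment at 37 C, compound pinned in, 16 hr at 37 C/5% CO2; ONE-Glo, 30 min RT, luminescence read.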

[16] = qHTS assay for small molecule agonists of the antioxidant response element (ARE) signaling pathway measured by Nrf2-dependant transcriptional activity - cell viability counter screen (AID 720653; active = well fitted curve in the direction sought with a large enough effect in the repeat runs; an effect the other way counts as inactive or inconclusive; also: % is scaled to controls: 0 for no effect and ±100 for the full control effect); details: ARE-bla HepG2 viability, CellTiter-Glo ATP luminescence, 16 h; max response: stronger effect = lower value
Outline: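 ARE-bla HepG2 cells (2,000/well) rested 5 hrs at 37C/5% CO2, then exposed to compounds in DMSO for 16 hrs. Viability was read in the same wells as intracellular ATP by luminescence, 30 min at room temperature after reagent addition.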

[17] = qHTS assay for cell viability of the p53RE-bla HCT-116 cell line (AID 743292; active = well fitted curve in the direction sought with a large enough effect; an effect the other way counts as inactive or inconclusive; also: % is scaled to controls: 0 for no effect and ±100 for the full control effect; nearly all actives have a fitted effect of over 55% in size)
Outline: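 Luminescent ATP quantitation (CellTiter-Glo) served as the viability read-out; reagent was added after 16 h compound exposure at 37 C and read after 30 min at room temperature. Cells: p53RE-bla HCT-116, 4,000 per well.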

[18] = target: Nuclear receptor subfamily 1 group I member 2 (Rattus norvegicus) (UniProt Q9R1A7); experiment: qHTS assay for small molecule activators of the rat pregnane X receptor (rPXR) signaling pathway (AID 651751; call rule not given here; also: 0% is about no effect); details: rPXR reporter cells, luciferase (One-Glo), 24 h
[19] = qHTS assay for cell viability of HEK293 cells (AID 743288; active = well fitted curve in the direction sought with a large enough effect; an effect the other way counts as inactive or inconclusive; also: % is scaled to controls: 0 for no effect and ±100 for the full control effect; nearly all actives have a fitted effect of over 50% in size); details: ATP luminescence (CellTiter-Glo), 18 h; max response: stronger effect = lower value
Outline: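 ATP luminescence (CellTiter-Glo) reports metabolically competent cell number after parental HEK293 cells, 2,000/well, were treated with DMSO-dissolved compounds for 18 h at 37 C; reagent incubation 30 min, room temperature.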

[20] = target: Estrogen receptor (Homo sapiens) (UniProt P03372); experiment: qHTS assay for small molecule antagonists of estrogen receptor alpha signaling (AID 588513; active = well fitted curve in the direction sought with a large enough effect in the signal ratio, with a control signal flat, not every such curve was filed as active; the % refers to the signal ratio; also: % is scaled to controls: 0 for no effect and ±100 for the full control effect)
Outline: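 Beta-lactamase reporter, antagonist mode, HEK 293 GripTite cells; 0.5nM E2 stimulus, 18 h, 37 C; CCF4 dye 2 h RT; fluorescence. IC50 and efficacy from Hill fits, normalized to E2 and DMSO.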

Thyroid hormone receptor beta (Homo sapiens), sequence (P10828 whole entry, looked up): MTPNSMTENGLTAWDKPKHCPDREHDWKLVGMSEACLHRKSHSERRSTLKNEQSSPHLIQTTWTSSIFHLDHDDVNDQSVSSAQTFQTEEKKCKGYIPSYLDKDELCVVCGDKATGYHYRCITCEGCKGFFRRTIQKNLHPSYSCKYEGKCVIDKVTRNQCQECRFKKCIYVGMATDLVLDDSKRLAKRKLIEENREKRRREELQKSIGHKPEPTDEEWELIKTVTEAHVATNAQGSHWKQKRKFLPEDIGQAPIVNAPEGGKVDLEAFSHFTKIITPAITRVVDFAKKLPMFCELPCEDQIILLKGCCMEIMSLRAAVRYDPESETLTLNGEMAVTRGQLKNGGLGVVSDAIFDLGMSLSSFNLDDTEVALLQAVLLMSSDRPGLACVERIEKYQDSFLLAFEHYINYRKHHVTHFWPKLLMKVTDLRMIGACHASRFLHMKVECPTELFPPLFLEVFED
Peroxisome proliferator-activated receptor delta (Homo sapiens), sequence (Q03181 whole entry, looked up): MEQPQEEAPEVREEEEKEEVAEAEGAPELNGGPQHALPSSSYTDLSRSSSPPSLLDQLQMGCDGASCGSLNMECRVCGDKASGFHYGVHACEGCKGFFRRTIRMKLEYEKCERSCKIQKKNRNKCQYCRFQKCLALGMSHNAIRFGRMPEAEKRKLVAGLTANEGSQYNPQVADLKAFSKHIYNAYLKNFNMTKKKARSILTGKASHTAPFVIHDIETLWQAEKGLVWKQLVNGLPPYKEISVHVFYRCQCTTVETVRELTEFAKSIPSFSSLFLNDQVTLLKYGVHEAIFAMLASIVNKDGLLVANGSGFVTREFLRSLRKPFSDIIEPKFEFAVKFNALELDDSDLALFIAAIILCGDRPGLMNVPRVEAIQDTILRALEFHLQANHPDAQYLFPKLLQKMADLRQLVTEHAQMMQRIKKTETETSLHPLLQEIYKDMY
Peroxisome proliferator-activated receptor alpha (Homo sapiens), sequence (Q07869 whole entry, looked up): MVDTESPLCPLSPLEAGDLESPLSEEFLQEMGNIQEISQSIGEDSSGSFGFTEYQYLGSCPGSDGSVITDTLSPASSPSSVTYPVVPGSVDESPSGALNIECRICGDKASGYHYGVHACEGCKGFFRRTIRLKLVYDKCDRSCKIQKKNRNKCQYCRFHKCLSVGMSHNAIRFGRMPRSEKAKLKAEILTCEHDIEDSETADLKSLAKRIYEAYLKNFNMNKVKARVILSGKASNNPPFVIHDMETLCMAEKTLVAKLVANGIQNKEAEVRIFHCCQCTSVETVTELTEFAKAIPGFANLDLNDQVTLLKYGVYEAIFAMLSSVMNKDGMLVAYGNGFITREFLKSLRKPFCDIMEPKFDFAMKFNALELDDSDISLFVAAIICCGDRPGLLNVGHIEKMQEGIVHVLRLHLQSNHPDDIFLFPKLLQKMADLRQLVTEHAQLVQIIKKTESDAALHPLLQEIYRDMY
Vitamin D3 receptor (Homo sapiens), sequence (P11473 whole entry, looked up): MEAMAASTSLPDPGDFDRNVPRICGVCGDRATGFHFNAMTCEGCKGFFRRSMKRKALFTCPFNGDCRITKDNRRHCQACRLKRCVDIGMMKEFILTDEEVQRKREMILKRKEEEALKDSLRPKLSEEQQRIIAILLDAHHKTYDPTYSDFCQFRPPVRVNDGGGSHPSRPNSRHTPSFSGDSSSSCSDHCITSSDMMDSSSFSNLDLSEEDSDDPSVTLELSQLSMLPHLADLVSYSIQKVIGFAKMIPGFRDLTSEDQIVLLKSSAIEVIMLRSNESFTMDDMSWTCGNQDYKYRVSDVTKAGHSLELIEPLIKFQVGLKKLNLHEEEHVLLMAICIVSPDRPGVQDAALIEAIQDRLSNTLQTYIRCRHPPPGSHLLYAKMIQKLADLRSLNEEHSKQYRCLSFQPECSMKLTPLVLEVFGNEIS
Nuclear receptor subfamily 1 group I member 2 (Rattus norvegicus), sequence (Q9R1A7 whole entry, looked up): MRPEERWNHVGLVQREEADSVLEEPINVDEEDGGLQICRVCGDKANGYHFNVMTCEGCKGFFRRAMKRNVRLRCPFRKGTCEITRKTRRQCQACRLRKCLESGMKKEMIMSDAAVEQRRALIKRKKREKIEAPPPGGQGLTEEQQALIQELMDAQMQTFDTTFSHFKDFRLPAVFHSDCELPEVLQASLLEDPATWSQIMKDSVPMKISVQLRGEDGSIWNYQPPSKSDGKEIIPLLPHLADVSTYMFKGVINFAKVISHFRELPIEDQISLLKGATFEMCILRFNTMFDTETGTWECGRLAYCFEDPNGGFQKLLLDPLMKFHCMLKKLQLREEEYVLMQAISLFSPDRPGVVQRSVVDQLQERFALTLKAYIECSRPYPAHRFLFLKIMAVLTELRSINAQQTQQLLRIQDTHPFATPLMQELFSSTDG
Retinoic acid receptor RXR-alpha (Homo sapiens), sequence (P19793 whole entry, looked up): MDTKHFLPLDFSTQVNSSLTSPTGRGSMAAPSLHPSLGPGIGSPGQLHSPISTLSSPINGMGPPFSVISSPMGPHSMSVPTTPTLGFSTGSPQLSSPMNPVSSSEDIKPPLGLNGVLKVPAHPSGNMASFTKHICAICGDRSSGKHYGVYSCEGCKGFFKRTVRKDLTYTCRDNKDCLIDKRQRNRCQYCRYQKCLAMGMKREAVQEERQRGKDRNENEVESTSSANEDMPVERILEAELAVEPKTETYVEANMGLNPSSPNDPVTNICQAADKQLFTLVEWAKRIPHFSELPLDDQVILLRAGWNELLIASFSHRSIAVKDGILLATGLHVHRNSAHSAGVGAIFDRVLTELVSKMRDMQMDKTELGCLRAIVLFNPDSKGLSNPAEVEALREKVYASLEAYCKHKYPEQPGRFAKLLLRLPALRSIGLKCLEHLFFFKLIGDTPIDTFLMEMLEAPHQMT
Estrogen receptor (Homo sapiens), sequence (P03372 whole entry, looked up): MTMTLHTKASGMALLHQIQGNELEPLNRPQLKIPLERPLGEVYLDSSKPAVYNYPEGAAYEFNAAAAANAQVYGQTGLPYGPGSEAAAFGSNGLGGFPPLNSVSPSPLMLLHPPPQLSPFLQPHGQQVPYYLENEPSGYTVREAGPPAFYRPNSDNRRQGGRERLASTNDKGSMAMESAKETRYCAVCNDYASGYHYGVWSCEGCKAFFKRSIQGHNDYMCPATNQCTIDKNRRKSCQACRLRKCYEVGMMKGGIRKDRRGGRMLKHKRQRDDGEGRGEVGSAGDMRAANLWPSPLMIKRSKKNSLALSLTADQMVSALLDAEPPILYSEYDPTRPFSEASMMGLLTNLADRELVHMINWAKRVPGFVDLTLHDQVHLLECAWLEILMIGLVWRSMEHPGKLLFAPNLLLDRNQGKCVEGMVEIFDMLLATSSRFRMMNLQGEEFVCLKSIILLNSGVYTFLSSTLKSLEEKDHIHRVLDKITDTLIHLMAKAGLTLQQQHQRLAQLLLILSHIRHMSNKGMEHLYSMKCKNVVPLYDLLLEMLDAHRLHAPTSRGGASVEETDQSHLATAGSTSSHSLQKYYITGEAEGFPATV
Peroxisome proliferator-activated receptor gamma (Homo sapiens), sequence (P37231 whole entry, looked up): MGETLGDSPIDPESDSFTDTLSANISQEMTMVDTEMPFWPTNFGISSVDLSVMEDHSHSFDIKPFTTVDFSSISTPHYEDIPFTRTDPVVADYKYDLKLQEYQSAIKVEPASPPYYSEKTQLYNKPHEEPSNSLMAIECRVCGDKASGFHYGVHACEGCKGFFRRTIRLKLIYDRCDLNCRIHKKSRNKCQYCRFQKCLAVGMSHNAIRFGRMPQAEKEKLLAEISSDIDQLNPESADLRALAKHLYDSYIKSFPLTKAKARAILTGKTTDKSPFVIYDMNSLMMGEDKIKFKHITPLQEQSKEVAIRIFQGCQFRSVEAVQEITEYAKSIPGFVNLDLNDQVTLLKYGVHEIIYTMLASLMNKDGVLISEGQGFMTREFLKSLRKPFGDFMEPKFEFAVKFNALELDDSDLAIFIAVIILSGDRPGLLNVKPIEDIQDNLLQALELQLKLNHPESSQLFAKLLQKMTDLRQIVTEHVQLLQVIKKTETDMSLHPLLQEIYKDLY

CCOP(=O)(OCC)SCS(=O)(=O)C(C)(C)C
-4.31%: max response [9]
4.6%: max response [6]
inactive: Potency [1] | outcome [2] | Potency [3] | Potency [4] | outcome [5] | Potency [7] | Potency [8] | max response [10] 2.18% | activation [11] 2.21% | activation [12] -0.0868% | activation [13] 2.25% | max response [14] -3.37% | Potency [15] | max response [16] 1.67% | Potency [17] | max response [18] 5.96%

O=C(Nc1ccccc1)Nc1ccnc(Cl)c1
inactive: Potency [1] | outcome [2] | Potency [3] | Potency [4] | outcome [5] | Potency [8] | activation [11] 4.1% | activation [12] -0.762% | activation [13] 11% | max response [14] -0.317% | max response [16] -3.22% | max response [19] -3.84% | Potency [17] | max response [18] 9.67%

CCOP(N)(=O)Oc1ccc(SC)c(C)c1 (stereo not given)
-16.6%: max response [6]
-11.1%: max response [9]
inactive: Potency [1] | outcome [2] | Potency [3] | Potency [4] | outcome [5] | Potency [7] | Potency [8] | max response [10] -26.2% | activation [11] -1.01% | activation [12] 0.0027% | activation [13] 0.564% | max response [14] -3.39% | Potency [15] | max response [16] -8.16% | max response [19] -8.45% | Potency [17] | max response [18] 4.69%

COP(=S)(OC)Oc1c(Cl)cc(C)cc1Cl
0.267%: max response [6]
-6.8%: max response [9]
inactive: Potency [20] | outcome [2] | Potency [3] | Potency [4] | outcome [5] | Potency [7] | Potency [8] | max response [10] -12.7% | activation [11] 7.93% | activation [12] -0.0055% | max response [14] 5.67% | Potency [15] | max response [16] -1.53% | max response [19] -18.5% | Potency [17] | max response [18] 1.76%

CCOc1nc(F)cc2nc(S(=O)(=O)Nc3c(Cl)cccc3Cl)nn12
3.57%: max response [6]
inactive: Potency [1] | outcome [2] | Potency [4] | outcome [5] | Potency [7] | Potency [8] | max response [10] -25.7% | activation [11] 1.78% | activation [12] 0.211% | activation [13] -0.921% | max response [14] -2.41% | Potency [15] | max response [16] -9.33% | max response [19] -11.2% | Potency [17] | max response [18] 1.99%
6.95%: max response [9]

CCc1cc(C)cc(CC)c1-c1c(OC(=O)C(C)(C)C)n2n(c1=O)CCOCC2
0.581%: max response [9]
-12.9%: max response [6]
inactive: Potency [1] | outcome [2] | Potency [3] | Potency [4] | Potency [7] | Potency [8] | max response [10] 4.99% | activation [11] -4.38% | activation [12] -1.54% | activation [13] 2.1% | max response [14] -1.33% | Potency [15] | max response [16] 0.802% | max response [19] -3.66% | Potency [17] | max response [18] 1.04%

O=C(NC(=O)c1c(F)cccc1F)Nc1cc(Cl)c(OC(F)(F)C(F)F)c(Cl)c1
-11.9%: max response [9]
inactive: Potency [1] | Potency [3] | Potency [7] | max response [10] 21.4% | activation [11] -1.27% | activation [13] 0.0082% | max response [14] -1.91% | Potency [15] | max response [16] -11.1% | max response [19] -28.3% | Potency [17] | max response [18] -0.359%
5.34%: max response [6]

CO/N=C(/C(=O)OC)c1ccccc1COc1ccccc1C
active: Potency [11] 25.1 µM
inactive: Potency [1] | outcome [5] | Potency [7] | Potency [8] | activation [12] -0.43% | activation [13] 13.1% | max response [14] 5.1% | Potency [15] | max response [16] -19.8% | max response [19] -26.1%
13.9%: max response [6]

O=C(Nc1ccccc1)Nc1cnns1
1.32%: max response [9]
inactive: Potency [1] | outcome [2] | Potency [4] | outcome [5] | Potency [8] | max response [10] -46.6% | activation [11] 2.3% | activation [12] 0.693% | max response [14] 0.0118% | max response [16] -2.01% | max response [19] -16.6% | Potency [17]

Clc1ccc(C2(Cn3cncn3)CC(Br)CO2)c(Cl)c1 (stereo not given)
inactive: Potency [1] | outcome [2] | Potency [3] | Potency [4] | outcome [5] | Potency [7] | Potency [8] | max response [10] -17.6% | activation [11] 1.75% | activation [12] -2.79% | activation [13] 0.536% | max response [14] 0.204% | Potency [15] | max response [16] -3.86% | max response [19] -20.3% | Potency [17]
6.2%: max response [6]
-1.33%: max response [9]

CCC(C)(C)c1ccc(O)c(C(C)(C)CC)c1
-12.2%: max response [9]
inactive: Potency [1] | outcome [2] | Potency [3] | outcome [5] | max response [10] 0.417% | activation [11] -0.913% | activation [13] -1.01% | Potency [15] | max response [16] -16.3% | max response [19] -2.63% | max response [18] 3.81%
active: Potency [14] 35.5 µM

CC(C)(C)C(O)/C(=C\c1ccc(Cl)cc1Cl)n1cncn1 (stereo not given)
inactive: Potency [1] | outcome [2] | Potency [4] | Potency [8] | activation [11] 9.12% | activation [13] 6.02% | max response [14] 1.97% | Potency [15] | max response [16] -10.7% | max response [19] -6.74%
